# Laboratory results: the supplement of paper PMC12067093, “Discovery and optimisation of a covalent ligand for TRIM25 and its application to targeted protein ubiquitination” (Chemical Science, 2025)
# Targets with the largest changes are over-represented here; the source holds about 21,000 in all.
# Compound: Cc1cc(ccc1-c1ccccc1)C(=O)N1CCCN(CC1)C(=O)CCl [compound 10]
# Assay: probe-labelled cysteine peptide fold change vs DMSO (competition) (log2 fold change); higher = less target engagement (more negative = stronger competition)
# Conditions: THP-1, incubation time: 4 h
# 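Note: competitive profiling in live THP-1 cells: cysteine peptides tagged with an iodoacetamide desthiobiotin (IA-DTB) probe, intensity after compound treatment relative to DMSO-treated cells.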
# Chain of UniProt Q13740 (Q13740 whole entry, looked up): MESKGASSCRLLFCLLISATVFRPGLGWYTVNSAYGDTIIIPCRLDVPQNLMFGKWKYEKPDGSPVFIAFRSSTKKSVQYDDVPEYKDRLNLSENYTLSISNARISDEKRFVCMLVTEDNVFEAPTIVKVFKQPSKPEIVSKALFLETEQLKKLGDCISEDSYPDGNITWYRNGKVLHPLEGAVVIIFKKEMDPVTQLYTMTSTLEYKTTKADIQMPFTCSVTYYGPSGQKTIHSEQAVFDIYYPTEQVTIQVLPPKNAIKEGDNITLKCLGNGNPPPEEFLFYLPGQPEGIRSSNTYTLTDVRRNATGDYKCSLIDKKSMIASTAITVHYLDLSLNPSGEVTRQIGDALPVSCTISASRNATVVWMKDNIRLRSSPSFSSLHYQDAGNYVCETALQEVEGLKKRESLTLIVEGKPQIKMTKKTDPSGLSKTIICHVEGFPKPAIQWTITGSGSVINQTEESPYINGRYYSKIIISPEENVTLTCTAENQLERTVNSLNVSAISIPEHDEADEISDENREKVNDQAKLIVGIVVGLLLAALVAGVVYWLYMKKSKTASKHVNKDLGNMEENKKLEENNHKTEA
# Chain of UniProt P31939 (P31939 whole entry, looked up): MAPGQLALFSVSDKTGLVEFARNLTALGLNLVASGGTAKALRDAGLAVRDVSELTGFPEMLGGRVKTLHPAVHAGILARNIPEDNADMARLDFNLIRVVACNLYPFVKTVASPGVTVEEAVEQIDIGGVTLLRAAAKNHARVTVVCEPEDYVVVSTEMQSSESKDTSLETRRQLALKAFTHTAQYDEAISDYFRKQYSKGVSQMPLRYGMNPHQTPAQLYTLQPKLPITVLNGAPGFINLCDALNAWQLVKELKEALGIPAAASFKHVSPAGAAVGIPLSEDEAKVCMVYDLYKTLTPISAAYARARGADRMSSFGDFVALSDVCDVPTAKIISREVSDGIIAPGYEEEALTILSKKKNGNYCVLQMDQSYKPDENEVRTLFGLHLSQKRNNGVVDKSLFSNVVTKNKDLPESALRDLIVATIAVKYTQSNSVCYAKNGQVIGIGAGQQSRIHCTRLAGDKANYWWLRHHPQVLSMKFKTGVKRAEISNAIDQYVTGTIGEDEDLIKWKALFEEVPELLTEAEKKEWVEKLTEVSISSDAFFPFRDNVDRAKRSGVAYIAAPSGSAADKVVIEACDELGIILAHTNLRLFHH
# Chain of UniProt Q9NP73 (Q9NP73 whole entry): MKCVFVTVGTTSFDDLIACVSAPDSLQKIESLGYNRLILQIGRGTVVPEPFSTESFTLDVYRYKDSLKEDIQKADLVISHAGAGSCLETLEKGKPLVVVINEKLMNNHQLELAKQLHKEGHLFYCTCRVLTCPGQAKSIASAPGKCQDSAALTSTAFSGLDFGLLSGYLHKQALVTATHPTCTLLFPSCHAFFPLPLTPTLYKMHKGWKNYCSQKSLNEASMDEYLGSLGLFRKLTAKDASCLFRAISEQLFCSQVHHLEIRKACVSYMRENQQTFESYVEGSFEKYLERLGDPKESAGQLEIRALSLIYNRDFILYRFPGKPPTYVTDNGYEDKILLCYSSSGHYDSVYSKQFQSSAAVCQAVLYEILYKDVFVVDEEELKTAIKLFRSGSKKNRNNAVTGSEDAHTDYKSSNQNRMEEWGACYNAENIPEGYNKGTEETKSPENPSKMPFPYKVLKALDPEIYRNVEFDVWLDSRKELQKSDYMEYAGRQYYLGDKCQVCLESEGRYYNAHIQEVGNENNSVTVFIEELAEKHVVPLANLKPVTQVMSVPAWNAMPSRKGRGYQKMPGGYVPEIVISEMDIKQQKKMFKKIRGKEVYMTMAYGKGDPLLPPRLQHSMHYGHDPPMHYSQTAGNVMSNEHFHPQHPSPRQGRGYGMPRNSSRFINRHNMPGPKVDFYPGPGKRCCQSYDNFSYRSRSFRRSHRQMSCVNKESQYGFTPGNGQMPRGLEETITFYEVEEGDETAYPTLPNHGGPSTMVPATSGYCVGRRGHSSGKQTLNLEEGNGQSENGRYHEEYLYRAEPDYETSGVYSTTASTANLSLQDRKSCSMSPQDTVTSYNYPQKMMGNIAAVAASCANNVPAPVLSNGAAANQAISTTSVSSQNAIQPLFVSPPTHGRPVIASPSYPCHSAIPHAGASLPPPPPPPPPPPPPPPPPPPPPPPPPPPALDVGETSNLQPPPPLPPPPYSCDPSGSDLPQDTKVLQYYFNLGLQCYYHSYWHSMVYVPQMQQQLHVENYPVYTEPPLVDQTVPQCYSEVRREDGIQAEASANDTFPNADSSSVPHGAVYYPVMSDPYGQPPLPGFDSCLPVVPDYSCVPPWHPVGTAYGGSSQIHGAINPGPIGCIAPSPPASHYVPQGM
# Chain of UniProt O14672 (O14672 whole entry, looked up): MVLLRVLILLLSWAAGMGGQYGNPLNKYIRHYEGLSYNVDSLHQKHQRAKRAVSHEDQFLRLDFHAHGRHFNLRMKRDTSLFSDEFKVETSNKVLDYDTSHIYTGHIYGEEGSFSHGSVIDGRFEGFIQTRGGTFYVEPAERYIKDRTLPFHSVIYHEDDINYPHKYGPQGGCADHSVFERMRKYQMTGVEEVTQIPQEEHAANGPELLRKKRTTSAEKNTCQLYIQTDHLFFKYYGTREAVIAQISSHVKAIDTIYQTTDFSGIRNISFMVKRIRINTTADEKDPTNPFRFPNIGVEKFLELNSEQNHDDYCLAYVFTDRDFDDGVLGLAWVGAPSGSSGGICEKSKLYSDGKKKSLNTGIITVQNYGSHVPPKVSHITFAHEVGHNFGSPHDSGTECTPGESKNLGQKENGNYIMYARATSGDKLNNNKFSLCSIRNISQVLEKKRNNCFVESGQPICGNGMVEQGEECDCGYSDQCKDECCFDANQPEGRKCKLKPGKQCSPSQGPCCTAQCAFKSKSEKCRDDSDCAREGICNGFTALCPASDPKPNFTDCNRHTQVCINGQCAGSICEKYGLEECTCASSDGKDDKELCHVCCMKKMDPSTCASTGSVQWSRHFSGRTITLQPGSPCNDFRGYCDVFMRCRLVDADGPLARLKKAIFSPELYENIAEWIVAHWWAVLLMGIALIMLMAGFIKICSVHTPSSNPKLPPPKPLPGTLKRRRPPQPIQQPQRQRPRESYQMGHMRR
# Chain of UniProt Q92619 (Q92619 whole entry, looked up): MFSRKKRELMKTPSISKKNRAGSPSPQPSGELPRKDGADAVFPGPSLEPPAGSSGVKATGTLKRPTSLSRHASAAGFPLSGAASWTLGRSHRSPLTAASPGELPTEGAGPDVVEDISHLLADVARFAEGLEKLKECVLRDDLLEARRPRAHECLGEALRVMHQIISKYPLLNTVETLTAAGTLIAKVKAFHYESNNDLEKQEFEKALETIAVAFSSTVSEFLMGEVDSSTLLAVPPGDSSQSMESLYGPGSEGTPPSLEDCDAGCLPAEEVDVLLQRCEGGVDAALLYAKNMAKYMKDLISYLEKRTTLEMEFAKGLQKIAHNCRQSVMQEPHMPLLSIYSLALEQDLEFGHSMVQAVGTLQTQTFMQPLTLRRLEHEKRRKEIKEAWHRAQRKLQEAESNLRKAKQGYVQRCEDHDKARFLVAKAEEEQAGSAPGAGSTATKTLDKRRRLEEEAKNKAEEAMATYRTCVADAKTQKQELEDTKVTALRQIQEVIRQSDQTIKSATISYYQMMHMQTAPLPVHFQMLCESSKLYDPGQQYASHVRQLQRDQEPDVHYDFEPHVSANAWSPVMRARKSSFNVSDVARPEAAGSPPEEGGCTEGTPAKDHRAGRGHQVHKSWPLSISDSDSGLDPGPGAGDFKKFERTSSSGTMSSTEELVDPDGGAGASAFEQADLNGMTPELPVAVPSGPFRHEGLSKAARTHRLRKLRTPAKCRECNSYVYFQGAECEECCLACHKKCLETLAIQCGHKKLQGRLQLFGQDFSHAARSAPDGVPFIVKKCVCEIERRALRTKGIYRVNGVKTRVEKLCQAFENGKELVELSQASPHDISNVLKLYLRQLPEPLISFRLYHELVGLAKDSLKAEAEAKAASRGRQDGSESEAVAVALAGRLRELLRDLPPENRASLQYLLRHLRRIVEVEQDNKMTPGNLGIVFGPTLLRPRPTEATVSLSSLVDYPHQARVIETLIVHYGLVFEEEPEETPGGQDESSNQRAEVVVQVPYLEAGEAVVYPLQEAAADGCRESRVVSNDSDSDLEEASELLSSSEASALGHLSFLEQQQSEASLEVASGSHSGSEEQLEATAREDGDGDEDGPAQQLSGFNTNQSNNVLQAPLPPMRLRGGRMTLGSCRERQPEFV
# Chain of UniProt P38606 (P38606 whole entry, looked up): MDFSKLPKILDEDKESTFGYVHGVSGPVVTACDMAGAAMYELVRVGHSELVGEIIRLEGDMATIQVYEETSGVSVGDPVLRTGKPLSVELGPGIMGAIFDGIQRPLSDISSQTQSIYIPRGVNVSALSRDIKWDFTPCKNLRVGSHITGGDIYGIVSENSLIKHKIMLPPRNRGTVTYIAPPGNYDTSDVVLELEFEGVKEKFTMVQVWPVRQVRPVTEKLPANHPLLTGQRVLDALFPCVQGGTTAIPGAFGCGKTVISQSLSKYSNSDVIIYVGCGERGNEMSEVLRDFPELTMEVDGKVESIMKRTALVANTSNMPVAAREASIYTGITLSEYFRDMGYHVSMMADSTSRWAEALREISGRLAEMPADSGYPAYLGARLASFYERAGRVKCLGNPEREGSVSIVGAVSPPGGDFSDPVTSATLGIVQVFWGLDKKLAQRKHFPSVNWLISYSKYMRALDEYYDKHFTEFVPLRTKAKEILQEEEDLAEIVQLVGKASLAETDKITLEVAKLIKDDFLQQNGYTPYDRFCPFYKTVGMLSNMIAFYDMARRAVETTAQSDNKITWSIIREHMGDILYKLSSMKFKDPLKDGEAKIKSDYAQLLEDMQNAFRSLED
# Chain of UniProt O00244 (O00244 whole entry, looked up): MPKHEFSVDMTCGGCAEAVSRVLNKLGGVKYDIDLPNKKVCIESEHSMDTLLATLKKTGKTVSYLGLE
Target,probe-labelled cysteine peptide fold change (10 µM),probe-labelled cysteine peptide fold change (50 µM)
APBB1IP_Q7Z5R6_401_YLCCDDTR (UniProt Q7Z5R6),-0.318,-0.372
AIDA_Q96BJ3_69_IATCLELR (UniProt Q96BJ3),-0.123,-0.606
ATM_Q13315_1396_ATFAYISNCHK (UniProt Q13315),-1.94,-2.52
ALKBH5_Q6P6C2_100_LFSQDECAK (UniProt Q6P6C2),-0.000108,0.012
ARNT_P27540_269_CGSSSVDPVSVNR (UniProt P27540),-0.375,-0.756
ACSL4_O60488_221_TALLDISCVK (UniProt O60488),0.177,0.0446
ADAM10_O14672_530_DDSDCAR (UniProt O14672),0.552,1.2
ATIC_P31939_575_VVIEACDELGIILAHTNLR (UniProt P31939),0.103,0.126
ANXA4_P09525_315_KVLLVLCGGDD (UniProt P09525),-0.0611,-0.661
ANKFY1_Q9P2R3_389_TPLHVSIMAGNEYVFSQLLQCK (UniProt Q9P2R3),0.123,0.15
ALG13_Q9NP73_86_ADLVISHAGAGSCLETLEK (UniProt Q9NP73),-0.211,-0.753
ATP5F1A_P25705_244_KLYCIYVAIGQK (UniProt P25705),-1.08,0.236
ARMC6_Q6NXE6_121_FCDQCK (UniProt Q6NXE6),-0.142,-0.663
AIP_O00170_121+122_HCCGVAQMR (UniProt O00170),-0.298,-1.16
ANKRD17_O75179_564_AGADIELGCSTPLMEAAQEGHLELVK (UniProt O75179),0.0101,-0.0606
ATP2B1_P20020_463+473_HLDACETMGNATAICSDK (UniProt P20020),-0.241,0.05
ARHGAP45_Q92619_809_LCQAFENGK (UniProt Q92619),0.077,0.0355
ACTR3B_Q9P1U1_408_DYEEYGPSICR (UniProt Q9P1U1),0.154,0.0944
ATOX1_O00244_41_VCIESEHSMDTLLATLKK (UniProt O00244),0.237,-0.215

Target,probe-labelled cysteine peptide fold change (10 µM),probe-labelled cysteine peptide fold change (50 µM)
ARHGEF6_Q15052_530_IVVHCNNNQDFQEWLEQLNR (UniProt Q15052),0.0109,0.158
ALDOA_P04075_339_RALANSLACQGK (UniProt P04075),-0.187,-0.104
ATP2B4_P23634_632_TVIEPMACDGLR (UniProt P23634),-0.0204,-0.262
AKR1B1_P15121_299_VCALLSCTSHK (UniProt P15121),-0.208,-2.38
ARPC1B_O15143_227_VAWVSHDSTVCLADADKK (UniProt O15143),0.103,-0.0807
AP2B1_P63010_565_PLISEETDLIEPTLLDELICHIGSLASVYHKPPNAFVEGSHGIHR (UniProt P63010),0.119,-0.142
ANAPC1_Q9H1A4_1074_LLQLCQR (UniProt Q9H1A4),-0.0436,0.000425
ANKMY2_Q8IV38_390_LDVNSNCVNEEQPEAEVGISQK (UniProt Q8IV38),-0.281,-0.0242
ALDH1L1_O75891_537_YFAGWCDK (UniProt O75891),-0.0268,-0.223
ALDOA_P04075_178_YASICQQNGIVPIVEPEILPDGDHDLKR (UniProt P04075),0.281,-0.12
ALCAM_Q13740_270_CLGNGNPPPEEFLFYLPGQPEGIR (UniProt Q13740),-0.0239,0.0758
AKR1B1_P15121_45_HIDCAHVYQNENEVGVAIQEK (UniProt P15121),0.0652,-0.0317
ANLN_Q9NQW6_978_CQVNSSVEER (UniProt Q9NQW6),0.153,0.239
ANKHD1_Q8IWZ3_1716_GGCNITAIQDVTGAHIDVDK (UniProt Q8IWZ3),0.183,0.0508
ATP6V1A_P38606_138_WDFTPCK (UniProt P38606),-1.09,-3.27
ACSL3_O95573_85_SVNSLDGLASVLYPGCDTLDK (UniProt O95573),0.0339,0.289
ADK_P55263_160_SLIANLAAANCYKK (UniProt P55263),-0.309,-1.01
ACOX1_Q15067_392_AFTSWTANTGIEACR (UniProt Q15067),0.0592,0.0993
ASCC3_Q8N3C0_366_KAGEDLEVSEGLMCFDPK (UniProt Q8N3C0),-0.217,-0.375
